Measured values: patent publication US20060069055, “Delivery of polynucleotides” (published 2006)

The sequences below were run against NF-kB p50/p50 homodimer (Homo sapiens, UniProt P19838 P19838:1-433) (assay: EMSA). Settings: protein: extract; tags: nuclear extract of LPS-stimulated THP-1 cells; chain copies: 2 stated; dsDNA, one strand shown.
Text: The EMSA assay was employed to characterize oligonucleotide decoys for the NF-κB transcription factor. […] Using the above modified oligonucleotides to compete for binding for the above-mentioned NF-κB family members, it was possible to compare the binding affinity of these oligonucleotides against the high affinity radiolabeled probe and each other. This assay has also enabled the design of a decoy which selectively binds particular members of the NF-κB family. By using increasing concentrations of various oligonucleotides, it was observed that, by deleting or changing targeted residues in the binding site, it was possible to specifically decrease the binding of the decoy molecule to p50/p50 homodimers, while retaining the affinity for p65/p50 and cRel/p50 heterodimers.
The NF-κB gel shift assays (EMSA) were performed as follows. A double-stranded oligonucleotide containing a consensus NF-κB binding site (5′ […].GGC 3′) (SEQ ID NO: 26) was end-labeled with γ³²P-ATP using T4 Polynucleotide Kinase (Promega). One microgram of a nuclear extract prepared from LPS stimulated THP-1 cells (human monocyte cell line) was incubated with 35 fmol of radiolabeled probe in the presence or absence of competing unlabeled NF-κB double-stranded oligonucleotides (dsODN) or scrambled dsODN. The incubations were carried out at room temperature for 30 minutes in a 20 μl reaction volume composed of 10 mM Tris-HCl pH 8, 100 mM KCL, 5mM MgC12, 2mM DTT, 10% Glycerol, 0.1% NP-40, 0.025% BSA and 1 μg Poly-dIdC. The reactions were loaded onto a 6% polyacrylamide gel, subjected to electrophoresis and dried. The dried gels were imaged and quantitated using a Typhoon 8600 Phosphorlmager (Amersham) and ImageQuant software. The identity of the NF-κB proteins contained in complexes bound to the radiolabeled oligonucleotide probe were identified by pre-incubating the reactions for 5 minutes with individual antibodies specific for each member of the NF-κB family prior to the addition of the radiolabeled probe.

NF-kB p50/p50 homodimer, sequence (P19838 1-433, one chain of several): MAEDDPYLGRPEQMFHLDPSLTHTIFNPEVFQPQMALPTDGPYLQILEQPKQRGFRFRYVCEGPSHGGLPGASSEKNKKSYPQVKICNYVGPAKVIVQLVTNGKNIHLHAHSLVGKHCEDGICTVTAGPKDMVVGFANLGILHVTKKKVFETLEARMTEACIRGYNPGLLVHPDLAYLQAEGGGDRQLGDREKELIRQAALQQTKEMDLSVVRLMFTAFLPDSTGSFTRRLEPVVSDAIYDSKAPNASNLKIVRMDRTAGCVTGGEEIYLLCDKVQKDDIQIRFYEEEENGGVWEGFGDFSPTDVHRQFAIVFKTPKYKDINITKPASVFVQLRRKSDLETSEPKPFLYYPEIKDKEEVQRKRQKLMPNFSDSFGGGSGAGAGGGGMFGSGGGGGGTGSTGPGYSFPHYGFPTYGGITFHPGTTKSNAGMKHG

Row | Sequence | IC50 [fold molar excess]
1 | TCGGACTTTCCTC | 97
2 | TCGGACTTTCCCTC | 62.5
3 | AGTTGAGGGATTTCCAGGC | 69
4 | AGTTGAGGATTTCCCAGGC | 84
5 | TTGAGGACTTTCCAGGCTC | 85
6 | AGTTGAGGATTTCCAGGC | 82
